Assay [1] in a line: ATG_GLI_CIS: Attagene CIS-FACTORIAL HepG2 Assay for human Zinc Finger Protein GLI1 (AID 2282945). The conditions noted are these: HepG2, Attagene cis-factorial reporter mRNA, GLI element; actives raise or lower the signal. The method, boiled down: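 Bidirectional curve fits relative to DMSO, using reporter mRNA levels from RT-PCR plus capillary electrophoresis. Cells were HepG2 transiently carrying cis-regulated reporter constructs, harvested 24 h after dosing.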

The target in assay [2] is Bile acid receptor (Homo sapiens) (UniProt Q96RI1). Put plainly: ATG_IR1_CIS: Attagene CIS-FACTORIAL HepG2 Assay for human Nuclear Receptor Subfamily 1 Group H Member 4 (NR1H4), IR1 submotif (AID 2282946). The following applies: IR1 reporter transcription, actives raise or lower the signal. In short, it runs like this:
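Cells (human HepG2) carry transiently transfected cis-promoter reporter transcription units. Compounds are incubated 24 h, total RNA is reverse-transcribed and amplified, and labelled fragments are resolved by capillary electrophoresis. Curves use DMSO as baseline.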

Assay [3] in a line: ATG_GRE_CIS: Attagene CIS-FACTORIAL HepG2 Assay for human Glucocorticoid Response Elements (GRE) (AID 2282947). The following applies: HepG2 GRE cis-reporter, Attagene multiplex mRNA; actives raise or lower the signal. The method, boiled down:
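Transient MRTU transfection of human HepG2 liver cells; cis-regulated reporters report endogenous factors. 24 h dosing → RNA isolation → RT-PCR → 6-FAM primer extension → HpaI cut → CE fragment analysis. Bidirectional fit, DMSO negative control.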

A short description of assay [4]: ATG_ISRE_CIS: Attagene CIS-FACTORIAL HepG2 Assay for human Interferon Regulatory Factor 1 (IRF1) binding to an Interferon-Stimulated Response Element (ISRE) (AID 2282948). The conditions noted are these: HepG2 ISRE cis-reporter (Attagene), mRNA transcription readout; actives raise or lower the signal. In short, it runs like this: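 Cell-based cis-reporter assay; HepG2; 24 h exposure; reporter mRNA by RT-PCR plus capillary electrophoresis fluorescence; activity in either direction scored relative to DMSO.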

The nature of assay [5]: ATG_M_32_CIS: Attagene CIS-FACTORIAL HepG2 Assay for M32 Transcription Factor (Internal Marker) (AID 2282949).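 Note: background control marker of the multiplexed CIS panel rather than a real target.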 The following applies: HepG2 Attagene cis-factorial M32 reporter, mRNA; actives raise or lower the signal. The method, boiled down:
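Fluorescent capillary electrophoresis peaks of HpaI-digested, FAM-labelled RT-PCR reporter products give the signal. Source: transiently transfected human liver HepG2 cells, 24 h after chemical dosing; bidirectional fitting against DMSO.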

Assay [6] can be described thus: ATG_M_06_CIS: Attagene CIS-FACTORIAL HepG2 Assay for M06 Transcription Factor (Internal Marker) (AID 2282950). The conditions noted are these: HepG2 Attagene CIS-FACTORIAL M06 internal marker reporter; actives raise or lower the signal. The method, boiled down: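 Fluorescence-labelled RT-PCR products from cis-promoter reporter units, cut with HpaI and resolved by capillary electrophoresis, give the signal. Cells are human HepG2, dosed for 24 h. Serves as background control, fitted relative to DMSO.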

The target of assay [7] is Hypoxia-inducible factor 1-alpha (Homo sapiens) (UniProt Q16665). As to the kind of experiment: ATG_HIF1a_CIS: Attagene CIS-FACTORIAL HepG2 Assay for human Hypoxia Inducible Factor 1 (HIF1A) (AID 2282951). The following applies: HepG2 Attagene cis-factorial HIF1a reporter transcription; actives raise or lower the signal. In short, it runs like this: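 In this multiplexed cell assay, HepG2 cells bearing transfected cis reporters are dosed for 24 h and reporter mRNA is read by RT-PCR plus capillary electrophoresis; signal increases and decreases are both scored against DMSO.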
Sequence of Hypoxia-inducible factor 1-alpha (Homo sapiens) (Q16665 whole entry, looked up): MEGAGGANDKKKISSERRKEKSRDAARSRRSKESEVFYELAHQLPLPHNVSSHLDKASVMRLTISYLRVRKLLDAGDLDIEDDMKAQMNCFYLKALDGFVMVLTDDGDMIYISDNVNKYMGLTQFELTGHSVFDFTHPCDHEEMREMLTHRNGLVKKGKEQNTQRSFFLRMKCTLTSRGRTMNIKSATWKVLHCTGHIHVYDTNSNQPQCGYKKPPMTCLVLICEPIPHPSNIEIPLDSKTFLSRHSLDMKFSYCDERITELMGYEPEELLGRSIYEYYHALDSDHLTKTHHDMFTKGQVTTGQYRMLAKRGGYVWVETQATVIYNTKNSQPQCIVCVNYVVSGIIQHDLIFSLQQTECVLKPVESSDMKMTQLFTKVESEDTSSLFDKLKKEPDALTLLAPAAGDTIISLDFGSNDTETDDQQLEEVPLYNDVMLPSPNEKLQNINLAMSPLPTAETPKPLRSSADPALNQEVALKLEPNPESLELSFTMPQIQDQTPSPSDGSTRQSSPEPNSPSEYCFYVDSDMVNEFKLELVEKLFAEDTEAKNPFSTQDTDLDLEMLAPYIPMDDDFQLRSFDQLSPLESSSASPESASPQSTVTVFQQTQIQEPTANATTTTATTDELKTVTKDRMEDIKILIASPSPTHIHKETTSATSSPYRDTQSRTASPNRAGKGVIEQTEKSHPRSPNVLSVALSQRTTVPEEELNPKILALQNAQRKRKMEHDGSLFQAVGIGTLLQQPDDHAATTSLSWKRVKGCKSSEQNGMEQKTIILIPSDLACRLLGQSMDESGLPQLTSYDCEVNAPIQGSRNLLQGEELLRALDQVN

Assay [8] has as its target Hepatocyte nuclear factor 6 (Homo sapiens) (UniProt Q9UBC0). As to the kind of experiment: ATG_HNF6_CIS: Attagene CIS-FACTORIAL HepG2 Assay for human Hepatocyte Nuclear Factor 6 (HNF6) (AID 2282952). The conditions noted are these: HepG2 Attagene cis-factorial HNF6 reporter transcription; actives raise or lower the signal. The method, boiled down: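 Cells are HepG2 carrying transiently transfected cis-promoter reporter units. Treatment lasts 24 h, after which reporter transcripts are reverse-transcribed, amplified, FAM-labelled and sized by capillary electrophoresis. DMSO serves as baseline.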

In assay [9] the target is Heat shock factor protein 1 (Homo sapiens) (UniProt Q00613). As to the kind of experiment: ATG_HSE_CIS: Attagene CIS-FACTORIAL HepG2 Assay for human Heat Shock Transcription Factor 1 (HSE) (AID 2282953). The conditions noted are these: HepG2 HSE cis-reporter, Attagene RNA transcription; actives raise or lower the signal. The method, boiled down: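 After a 24 h incubation with test chemical, transfected HepG2 cells were harvested for RNA; reporter transcripts were measured by RT-PCR and capillary electrophoresis. Values reflect gain or loss of signal relative to DMSO.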
Sequence of Heat shock factor protein 1 (Homo sapiens) (Q00613 whole entry, looked up): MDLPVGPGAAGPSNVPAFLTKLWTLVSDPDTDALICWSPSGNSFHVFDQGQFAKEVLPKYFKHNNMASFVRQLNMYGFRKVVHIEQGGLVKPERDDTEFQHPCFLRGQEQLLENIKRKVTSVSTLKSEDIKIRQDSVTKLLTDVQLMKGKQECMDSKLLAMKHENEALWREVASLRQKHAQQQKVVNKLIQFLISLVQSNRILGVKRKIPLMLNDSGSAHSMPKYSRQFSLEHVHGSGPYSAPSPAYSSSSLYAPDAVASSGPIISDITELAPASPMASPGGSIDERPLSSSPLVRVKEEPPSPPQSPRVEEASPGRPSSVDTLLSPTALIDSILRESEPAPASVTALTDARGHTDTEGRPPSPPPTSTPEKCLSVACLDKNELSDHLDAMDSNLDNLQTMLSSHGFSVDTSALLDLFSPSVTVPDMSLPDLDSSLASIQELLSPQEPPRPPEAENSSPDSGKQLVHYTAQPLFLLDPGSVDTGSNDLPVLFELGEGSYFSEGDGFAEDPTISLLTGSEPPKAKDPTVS

Assay [10] is described as follows: ATG_MRE_CIS: Attagene CIS-FACTORIAL HepG2 Assay for human Metal Responsive Element (MRE) (AID 2282954). The following applies: HepG2 MRE cis-reporter transcription, Attagene multiplex; actives raise or lower the signal. In short, it runs like this: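 Transient MRTU transfection of HepG2 (FuGene 6); 24 h dosing; total RNA → oligo(dT) RT, PCR, 6-FAM primer extension, HpaI cut, CE. Bidirectional fit vs DMSO.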

Assay [11] in a line: ATG_PBREM_CIS: Attagene CIS-FACTORIAL HepG2 Assay for human Phenobarbital-responsive Enhancer Module (PBREM) (AID 2282955). The following applies: HepG2 PBREM cis-reporter, Attagene multiplexed transcription; actives raise or lower the signal. In short, it runs like this: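 After a 24 h incubation with test chemical, transfected HepG2 cells yield total RNA; reporter-specific RT-PCR products are fluorescently labelled, HpaI-digested and resolved by capillary electrophoresis against ROX size standards.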

Assay [12] is described as follows: ATG_PXRE_CIS: Attagene CIS-FACTORIAL HepG2 Assay for human Pregnane X Receptor Element (PXRE) (AID 2282957). The conditions noted are these: HepG2 Attagene CIS-FACTORIAL PXRE reporter, mRNA; actives raise or lower the signal. The method, boiled down:
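Multiplexed cis-reporter assay in transiently transfected human HepG2 cells; 24 h chemical exposure. Reporter transcripts quantified by RT-PCR with fluorescent labeling and capillary electrophoresis.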

A short description of assay [13]: ATG_PPRE_CIS: Attagene CIS-FACTORIAL HepG2 Assay for human Peroxisome Proliferator-activated Response Element (PPRE) (AID 2282958). The conditions noted are these: HepG2 PPRE cis-element reporter, Attagene transcription factor profiling; actives raise or lower the signal. The method, boiled down: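 Multiplexed reporter transcription units under cis-regulatory promoters were transfected into HepG2 cells to capture endogenous factor activity. A 24 h incubation preceded RNA isolation and fluorescent RT-PCR fragment analysis.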

Assay [14] in a line: ATG_RORE_CIS: Attagene CIS-FACTORIAL HepG2 Assay for human RAR-related Orphan Receptor Element (RORE) (AID 2282959). The conditions noted are these: HepG2 Attagene cis-factorial RORE reporter, mRNA; actives raise or lower the signal. The method, boiled down:
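Fluorescence intensity of reporter-specific cDNA fragments, separated by capillary electrophoresis, gives the signal. Source: HepG2 liver cells transiently transfected with cis-element reporters and exposed 24 h; DMSO-normalized bidirectional fit.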

Assay [15] in a line: ATG_Sox_CIS: Attagene CIS-FACTORIAL HepG2 Assay for human SRY-box transcription factor (SOX) (AID 2282960). The following applies: HepG2 Attagene cis-factorial SOX reporter, mRNA; actives raise or lower the signal. The method, boiled down: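 After 24 h of chemical treatment, transfected HepG2 reporter cells are lysed for total RNA. Transcript levels come from RT-PCR with labelled primer extension and capillary electrophoresis, analysed bidirectionally versus DMSO.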

Assay [16] deals with Transcription factor Sp1 (Homo sapiens) (UniProt P08047). Put plainly: ATG_Sp1_CIS: Attagene CIS-FACTORIAL HepG2 Assay for human Specificity Protein 1 (Sp1) (AID 2282961). The conditions noted are these: HepG2 Sp1 cis-reporter transcription, actives raise or lower the signal. The method, boiled down:
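Sp1-driven reporter mRNA, read as capillary electrophoresis fluorescence after RT-PCR, in transiently transfected HepG2 cells dosed for 24 h; signal change in either direction relative to DMSO.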

Assay [17] can be described thus: ATG_SREBP_CIS: Attagene CIS-FACTORIAL HepG2 Assay for human Sterol Regulatory Element Binding (SREBP) (AID 2282962). The conditions noted are these: HepG2 Attagene cis-factorial SREBP reporter, mRNA; actives raise or lower the signal. In short, it runs like this: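 mRNA induction of transfected cis-promoter reporters in HepG2 cells, 24 h post-dose. Detection: RT-PCR with 6-FAM-labelled products, HpaI digest, capillary electrophoresis. DMSO served as negative control and baseline.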

The target of assay [18] is Signal transducer and activator of transcription 3 (Homo sapiens) (UniProt P40763). Put plainly: ATG_STAT3_CIS: Attagene CIS-FACTORIAL HepG2 Assay for human Signal Transducer and Activator of Transcription 3 (STAT3) (AID 2282963). The conditions noted are these: HepG2, Attagene cis-factorial STAT3 reporter transcription; actives raise or lower the signal. The method, boiled down:
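Endogenous STAT3-responsive cis-element activity was read in transiently transfected HepG2 cells after 24 h treatment. Reporter transcripts were quantified via RT-PCR and capillary electrophoresis, with DMSO as negative control and bidirectional curve fitting.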

Assay [19] can be described thus: ATG_TA_CIS: Attagene CIS-FACTORIAL HepG2 Assay for human TA Basal Promoter (AID 2282964). The following applies: HepG2 Attagene CIS-factorial TA basal promoter reporter; actives raise or lower the signal. In short, it runs like this: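 Multiplexed mRNA reporter assay, HepG2, 24 h. Reporter cDNA amplified, 6-FAM primer-extended, HpaI-cut, CE-sized; DMSO = negative control and baseline.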

Assay [20] addresses Paired box protein Pax-6 (Homo sapiens) (UniProt P26367). As to the kind of experiment: ATG_Pax6_CIS: Attagene CIS-FACTORIAL HepG2 Assay for human Paired Box 6 (PAX6) (AID 2282956). The following applies: HepG2 CIS-FACTORIAL PAX6 reporter transcription, RNA readout; actives raise or lower the signal. In short, it runs like this:
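Multiplexed cis-reporter HepG2 system; 24 h treatment; reporter mRNA read by RT-PCR/CE fluorescence; bidirectional fit vs DMSO.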

Calls of active or inactive are those of the source. Rule for the calls: active = hit-call score of the fitted dose curve at least 0.9, where 1 is the maximum; inactive = score below 0.9.

Sequence of Bile acid receptor (Homo sapiens) (Q96RI1 whole entry, looked up, the tested form may be a part): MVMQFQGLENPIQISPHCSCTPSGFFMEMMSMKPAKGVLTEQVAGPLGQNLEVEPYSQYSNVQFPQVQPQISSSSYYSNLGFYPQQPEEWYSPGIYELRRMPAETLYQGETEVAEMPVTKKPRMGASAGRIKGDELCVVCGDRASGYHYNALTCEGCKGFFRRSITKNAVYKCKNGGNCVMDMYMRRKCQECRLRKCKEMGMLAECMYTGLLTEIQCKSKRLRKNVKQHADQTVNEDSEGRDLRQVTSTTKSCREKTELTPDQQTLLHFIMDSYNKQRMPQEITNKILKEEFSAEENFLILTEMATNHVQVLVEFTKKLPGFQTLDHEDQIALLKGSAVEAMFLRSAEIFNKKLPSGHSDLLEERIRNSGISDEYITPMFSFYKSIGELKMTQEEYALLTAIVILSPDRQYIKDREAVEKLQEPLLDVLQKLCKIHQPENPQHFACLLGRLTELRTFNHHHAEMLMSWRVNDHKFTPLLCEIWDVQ
Sequence of Signal transducer and activator of transcription 3 (Homo sapiens) (P40763 whole entry, looked up): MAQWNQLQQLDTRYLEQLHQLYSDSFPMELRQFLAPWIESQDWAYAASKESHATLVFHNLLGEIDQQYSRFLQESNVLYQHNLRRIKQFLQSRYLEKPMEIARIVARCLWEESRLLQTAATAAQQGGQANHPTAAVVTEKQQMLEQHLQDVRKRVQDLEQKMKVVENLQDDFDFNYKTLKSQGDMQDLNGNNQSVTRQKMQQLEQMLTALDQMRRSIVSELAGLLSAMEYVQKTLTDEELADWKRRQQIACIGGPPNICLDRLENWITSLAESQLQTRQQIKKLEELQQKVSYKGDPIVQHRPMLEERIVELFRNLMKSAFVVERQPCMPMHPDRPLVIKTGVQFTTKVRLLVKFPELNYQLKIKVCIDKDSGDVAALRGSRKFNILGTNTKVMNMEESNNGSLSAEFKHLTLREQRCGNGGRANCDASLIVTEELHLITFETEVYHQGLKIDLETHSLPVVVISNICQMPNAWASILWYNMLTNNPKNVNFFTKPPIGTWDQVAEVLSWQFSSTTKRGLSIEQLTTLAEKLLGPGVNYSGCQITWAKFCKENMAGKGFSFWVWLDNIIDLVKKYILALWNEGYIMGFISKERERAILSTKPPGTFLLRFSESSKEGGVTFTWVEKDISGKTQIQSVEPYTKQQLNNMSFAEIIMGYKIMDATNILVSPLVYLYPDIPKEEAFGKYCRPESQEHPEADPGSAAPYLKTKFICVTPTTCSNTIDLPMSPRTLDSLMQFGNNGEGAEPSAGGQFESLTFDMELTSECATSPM
Sequence of Transcription factor Sp1 (Homo sapiens) (P08047 whole entry, looked up): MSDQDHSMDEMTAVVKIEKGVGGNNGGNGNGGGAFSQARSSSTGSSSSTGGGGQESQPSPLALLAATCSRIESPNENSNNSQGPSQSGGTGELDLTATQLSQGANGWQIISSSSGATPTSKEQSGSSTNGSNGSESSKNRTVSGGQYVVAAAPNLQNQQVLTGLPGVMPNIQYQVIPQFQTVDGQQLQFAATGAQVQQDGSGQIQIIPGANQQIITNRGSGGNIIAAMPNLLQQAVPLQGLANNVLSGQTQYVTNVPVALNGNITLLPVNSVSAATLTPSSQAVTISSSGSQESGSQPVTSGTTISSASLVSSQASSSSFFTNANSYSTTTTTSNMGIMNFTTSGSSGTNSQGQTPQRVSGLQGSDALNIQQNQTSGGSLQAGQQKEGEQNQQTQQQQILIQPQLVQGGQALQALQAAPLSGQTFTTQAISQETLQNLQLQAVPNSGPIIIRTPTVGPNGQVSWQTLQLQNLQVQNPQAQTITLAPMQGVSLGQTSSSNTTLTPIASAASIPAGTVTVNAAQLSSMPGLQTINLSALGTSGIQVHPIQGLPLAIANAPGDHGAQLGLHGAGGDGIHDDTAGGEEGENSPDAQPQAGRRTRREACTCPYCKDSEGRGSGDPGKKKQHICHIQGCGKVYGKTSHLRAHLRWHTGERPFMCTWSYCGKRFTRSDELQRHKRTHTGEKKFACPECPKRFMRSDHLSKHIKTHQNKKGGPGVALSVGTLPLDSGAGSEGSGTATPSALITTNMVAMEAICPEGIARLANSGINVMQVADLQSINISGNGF
Sequence of Hepatocyte nuclear factor 6 (Homo sapiens) (Q9UBC0 whole entry, looked up): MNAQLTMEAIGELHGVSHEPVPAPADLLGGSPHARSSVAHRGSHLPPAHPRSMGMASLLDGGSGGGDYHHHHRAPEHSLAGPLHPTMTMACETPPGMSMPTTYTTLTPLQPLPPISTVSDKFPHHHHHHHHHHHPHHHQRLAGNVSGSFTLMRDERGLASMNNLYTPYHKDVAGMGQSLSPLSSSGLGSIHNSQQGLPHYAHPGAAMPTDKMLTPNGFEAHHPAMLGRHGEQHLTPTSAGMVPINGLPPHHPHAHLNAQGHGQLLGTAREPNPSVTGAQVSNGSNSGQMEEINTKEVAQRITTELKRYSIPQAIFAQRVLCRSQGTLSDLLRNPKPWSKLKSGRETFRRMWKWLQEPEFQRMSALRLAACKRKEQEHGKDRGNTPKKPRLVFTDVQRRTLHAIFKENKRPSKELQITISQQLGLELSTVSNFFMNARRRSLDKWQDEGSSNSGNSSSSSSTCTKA
Sequence of Paired box protein Pax-6 (Homo sapiens) (P26367 whole entry, looked up): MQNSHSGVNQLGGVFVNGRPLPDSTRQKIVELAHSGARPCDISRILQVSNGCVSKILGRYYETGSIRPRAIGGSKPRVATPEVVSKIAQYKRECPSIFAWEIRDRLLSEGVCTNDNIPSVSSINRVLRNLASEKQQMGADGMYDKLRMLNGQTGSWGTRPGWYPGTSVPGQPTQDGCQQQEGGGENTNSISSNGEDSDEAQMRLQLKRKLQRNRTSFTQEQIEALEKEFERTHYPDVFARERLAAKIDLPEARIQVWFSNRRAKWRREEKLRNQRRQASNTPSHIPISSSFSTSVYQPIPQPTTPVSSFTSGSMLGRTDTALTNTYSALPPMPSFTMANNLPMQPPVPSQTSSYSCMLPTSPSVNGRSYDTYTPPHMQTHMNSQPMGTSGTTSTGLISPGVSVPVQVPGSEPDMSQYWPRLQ

For orientation: AC50 means the concentration at which the activity in the assay is half-maximal. For `Cc1ccc(O)c(-n2nc3ccccc3n2)c1`, the molecule was classed as inactive in [1], in [2], in [3], in [4], in [5] and in [6]. Besides, the result in assay [7], in [8], in assay [9], in assay [10], in assay [11] and in [14] was inactive. The molecule was classed as inactive in [15], in assay [16], in [17], in assay [18] and in [19]. Also, the figures for the AC50 in assay [12] and in assay [13] were 12.2 µM (active) and 13.5 µM (active), respectively.
`Cc1cc(=O)[nH]c(C(C)C)n1`: the molecule was called inactive in assay [1], in [2], in assay [3], in assay [4], in [5] and in assay [6]. Also, the molecule was classed as inactive in [7], in assay [8], in [9], in assay [10], in [20] and in [12]. For the same molecule, the molecule was called inactive in [13], in assay [14], in [15], in assay [16], in assay [17] and in assay [18].
As for `CSc1ccc(O)cc1C`, the outcome in [1], in assay [2], in [3], in assay [4], in assay [5] and in [6] was inactive. Also, the molecule was called inactive in [7], in assay [8], in assay [9], in assay [10], in assay [11] and in assay [20]. The molecule was classed as inactive in [13], in [14], in assay [15], in assay [16], in [17] and in assay [19]. Besides, the half-maximal activity concentration (AC50) in assay [12] is 44.3 µM (active).
For `OCCCc1cccnc1`, the result in [1], in [2], in [3], in assay [4], in assay [5] and in assay [6] was inactive. The molecule was called inactive in assay [7], in assay [8], in assay [9], in assay [10], in assay [11] and in [12]. For the same molecule, the call in assay [13], in [14], in assay [15], in assay [16], in [17] and in assay [18] was inactive.

The values are drawn from PubChem BioAssay (EPA / NIEHS).
